Screens deposited in PubChem BioAssay by ICCB-Longwood Screening Facility, Harvard Medical School.
The full list was thinned out, with hits kept by preference.
Sa helicase inh: blocks Staphylococcus aureus DNA helicase. hit rate 0.05% among 120,000. inhibition, % (concentration not given with the values). purified S. aureus helicase, fluorescence unwinding assay. AID 485395; in the data active = inhibition above about 25%, passing the limit was not always enough;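 note: 0% = mean of negative control wells and 100% = mean of positive control wells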
Sa growth 42C: blocks Staphylococcus aureus growth. S. aureus RN4220 growth, OD600, 20 h, 42 °C; hits give low values. hit rate 0.53% among 170,000. relative growth, % (no concentration beside the values);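 active = relative growth at most 50% at the other temperature and 20+ points below 30 °C, or under 10% at both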
Starred values were filed as active, the others as inactive; . = not tested or not shown.

SMILES	Sa helicase inh	Sa growth 42C
Cc1oc2c(c1C(=O)N1CCCCC1)C(=O)c1ccccc1C2=O	-4	39
Oc1c(CN2CCOCC2)ccc2ccccc12	3	107
S=c1nc2ccccc2c2nc(COc3ccccc3Br)[nH]n12	-13	0.6*
Cc1n[nH]c(C)c1CCCCCOc1ccccc1	13	0.0*
N#C/C(=N\Nc1ccc(F)cc1)C(N)=S	-23	0.0*
Cc1ccc(C)n1-c1ccsc1C(=O)O	35	46*
O=C(c1cc2ccc3cccnc3c2[nH]1)N1CCN(Cc2ccccc2)CC1	-19	79
CCn1cc(C(=O)O)c(=O)c2cc(F)c(N3CCN(C(=O)c4ccccc4F)CC3)cc21	14	51
C#CCn1cc(/C=C(/C#N)C(=O)Nc2ccccc2)c2ccccc21	-4	87
COc1ccc2nc(SCC(=O)c3ccc(O)c(O)c3)[nH]c2c1	5	99
O=C(COc1cccc(Oc2ccccc2)c1)N1CCN(c2ccccc2)CC1	-11	122
Cc1ccc(-c2cc(C(F)F)nc(S(C)(=O)=O)n2)cc1	3	36*
CS(=O)(=O)c1ncc(Cl)c(C(=O)N2CCN(C(c3ccccc3)c3ccccc3)CC2)n1	-15	4.2*
Cc1cccc(C(=O)Nc2nc3c(s2)CCCC3)c1	.	83
CS(=O)(=O)C1=NN2C(=N)/C(=C\c3ccc(-c4ccc(Cl)cc4)o3)C(=O)N=C2S1	-15	42
O=C(/C=C/C=C/c1ccccc1)c1ccc(Cl)cc1	1	84
O=C1CSC(c2ccncc2)N1CC1CC1 (centres undefined)	.	95
CCc1nnc(NC(=O)c2ccc(S(=O)(=O)N(C)C)cc2)o1	0	79
N=C1/C(=C2\Nc3ccccc3S2)CC(=O)N1Cc1ccco1	-24	41
CCOc1cnn(C)c(=O)c1OCC	-1	99
CCOc1nnc(NS(=O)(=O)c2ccc(N=Cc3ccccc3O)cc2)s1	13	7.8*
Cc1c2oc3c(c2cc2c4c(c(=O)oc12)CCCC4)CCCC3	-11	95
COc1nc(OCC#N)nc(N(C)C)n1	4	96
O=c1cc(-c2ccccc2)cc(-c2ccccc2)n1O	.	79
CSCc1nnc(NC(=O)c2ccc(S(=O)(=O)N(CC(C)C)CC(C)C)cc2)o1	4	-0.4*
COc1ccc(/C=C2\CCCC3=C2Nc2ncnn2C3c2ccc(OC)cc2)cc1 (centres undefined)	4	80
Cn1cnc2cc(NCc3ccccc3Cl)ccc21	7	97
c1ccc(-c2c(-c3ccccc3)n(Cc3ccco3)c3ncnc(NCCCn4ccnc4)c23)cc1	-19	0.1*
CN(Cc1ccc(Cl)s1)C(=O)CSc1nnc2n1CCCCC2	3	84
